# Test results taken from PubChem BioAssay AID1159580 (chemical genetic matrix, 2015).
# Values joined by “and” are separate entries in the source; they are usually repeats but may differ in a detail not shown here. Identical values can stand only once. Out of some 5,500 compounds screened, about 2,000 (36%) were called active. Roughly 18% stayed inconclusive and do not appear here. This is one part of the list. Values without a mark were called inactive. No stated cut-off is given here; in the data, active means normalized growth mostly below about 0.91 (no sharp cut-off); inconclusive means no clear call, values can overlap the other calls; inactive means mostly above about 0.92.
# Assay: chemical genetic growth profiling, strain panel (AID 1159580);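 further: tested at 20 µM; growth read once vehicle control cultures reached saturation at 30 °C; 1 = growth at the plate median or of vehicle wells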
# Conditions: S. cerevisiae deletion strains, growth OD
structure (smiles),measurement,setting,value
CC(=O)Oc1ccc2c(c1)CCC1C2CC[C@]2(C)C(=O)CCC12 (some centres undefined),normalized growth,"locus YAL013W, strain DEP1, stronger effect = lower value",0.985
same,normalized growth,"locus YAL021C, strain ccr4, stronger effect = lower value",0.995
same,normalized growth,"locus YAL026C, strain drs2, stronger effect = lower value",0.992
same,normalized growth,"locus YAL030W, strain snc1, stronger effect = lower value",0.972
same,normalized growth,"locus YBL061C, strain skt5, stronger effect = lower value",0.987
same,normalized growth,"locus YBR009C, strain hhf1, stronger effect = lower value",0.986
same,normalized growth,"locus YBR021W, strain FUR4, stronger effect = lower value",0.961
same,normalized growth,"locus YBR023C, strain chs3, stronger effect = lower value",0.985
same,normalized growth,"locus YBR171W, strain sec66, stronger effect = lower value",0.963
same,normalized growth,"locus YBR229C, strain ROT2, stronger effect = lower value",1
same,normalized growth,"locus YBR231C, strain swc5, stronger effect = lower value",0.984
same,normalized growth,"locus YBR279W, strain paf1, stronger effect = lower value",0.98
same,normalized growth,"locus YCL011C, strain gbp2, stronger effect = lower value",0.994
same,normalized growth,"locus YCL016C, strain dcc1, stronger effect = lower value",0.997
same,normalized growth,"locus YCL029C, strain bik1, stronger effect = lower value",1.03
same,normalized growth,"locus YCL061C, strain MRC1, stronger effect = lower value",0.985
same,normalized growth,"locus YCL069W, strain vba3, stronger effect = lower value",0.986
same,normalized growth,"locus YCR088W, strain abp1, stronger effect = lower value",0.979
same,normalized growth,"locus YDL005C, strain med2, stronger effect = lower value",0.959
same,normalized growth,"locus YDL035C, strain GPR1, stronger effect = lower value",0.957
same,normalized growth,"locus YDL040C, strain nat1, stronger effect = lower value",0.989
same,normalized growth,"locus YDL074C, strain BRE1, stronger effect = lower value",0.911
same,normalized growth,"locus YDL101C, strain DUN1, stronger effect = lower value",1
same,normalized growth,"locus YDL134C, strain PPH21, stronger effect = lower value",0.977
same,normalized growth,"locus YDL185W, strain tfp1, stronger effect = lower value",1
same,normalized growth,"locus YDL192W, strain arf1, stronger effect = lower value",1.01
same,normalized growth,"locus YDR001C, strain nth1, stronger effect = lower value",0.985
same,normalized growth,"locus YDR069C, strain doa4, stronger effect = lower value",0.969
same,normalized growth,"locus YDR101C, strain arx1, stronger effect = lower value",1.02
same,normalized growth,"locus YDR137W, strain rgp1, stronger effect = lower value",0.808 (active)
same,normalized growth,"locus YDR150W, strain NUM1, stronger effect = lower value",0.994
same,normalized growth,"locus YDR159W, strain sac3, stronger effect = lower value",0.979
same,normalized growth,"locus YDR162C, strain NBP2, stronger effect = lower value",0.998
same,normalized growth,"locus YDR195W, strain ref2",0.942
same,normalized growth,"locus YDR297W, strain sur2, stronger effect = lower value",0.99
same,normalized growth,"locus YDR318W, strain mcm21, stronger effect = lower value",1.01
same,normalized growth,"locus YDR334W, strain swr1, stronger effect = lower value",0.984
same,normalized growth,"locus YDR335W, strain msn5, stronger effect = lower value",0.992
same,normalized growth,"locus YDR388W, stronger effect = lower value",1.02
same,normalized growth,"locus YDR392W, strain spt3, stronger effect = lower value",1.03
same,normalized growth,"locus YDR502C, strain sam2, stronger effect = lower value",1.01
same,normalized growth,"locus YEL003W, strain gim4, stronger effect = lower value",0.988
same,normalized growth,"locus YEL037C, strain rad23, stronger effect = lower value",0.989
same,normalized growth,"locus YEL061C, strain CIN8 (second series), stronger effect = lower value",0.977
same,normalized growth,"locus YEL061C, strain CIN8, stronger effect = lower value",0.998
same,normalized growth,"locus YER015W, strain faa2, stronger effect = lower value",0.964
same,normalized growth,"locus YER016W, strain bim1, stronger effect = lower value",0.991
same,normalized growth,"locus YER110C, stronger effect = lower value",1.01
same,normalized growth,"locus YER111C, strain swi4, stronger effect = lower value",0.96
same,normalized growth,"locus YER155C, strain BEM2 (second series), stronger effect = lower value",0.923
same,normalized growth,"locus YER155C, strain BEM2, stronger effect = lower value",1.02
same,normalized growth,"locus YER167W, strain BCK2, stronger effect = lower value",1.02
same,normalized growth,"locus YFR010W, strain ubp6, stronger effect = lower value",0.985
same,normalized growth,"locus YGL078C, strain dbp3, stronger effect = lower value",1.02
same,normalized growth,"locus YGL086W, strain mad1, stronger effect = lower value",1
same,normalized growth,"locus YGL167C, strain pmr1, stronger effect = lower value",0.98
same,normalized growth,"locus YGL173C, strain kem1, stronger effect = lower value",0.981
same,normalized growth,"locus YGL227W, strain vid30, stronger effect = lower value",0.987
same,normalized growth,"locus YGL240W, strain doc1, stronger effect = lower value",0.95
same,normalized growth,"locus YGL248W, strain PDE1, stronger effect = lower value",0.949
same,normalized growth,"locus YGL253W, strain hxk2, stronger effect = lower value",0.995
same,normalized growth,"locus YGR135W, strain pre9, stronger effect = lower value",1.01
same,normalized growth,"locus YGR229C, strain SMI1, stronger effect = lower value",1.03
same,normalized growth,"locus YGR252W, strain gcn5, stronger effect = lower value",0.887
same,normalized growth,"locus YHR013C, strain ard1, stronger effect = lower value",1
same,normalized growth,"locus YHR027C, strain rpn1, stronger effect = lower value",0.969
same,normalized growth,"locus YHR030C, strain SLT2, stronger effect = lower value",1.01 and 0.944
same,normalized growth,"locus YHR079C, strain IRE1 (second series), stronger effect = lower value",1.02
same,normalized growth,"locus YHR079C, strain IRE1, stronger effect = lower value",0.933
same,normalized growth,"locus YHR094C, strain hxt1, stronger effect = lower value",1.02
same,normalized growth,"locus YHR129C, strain ARP1, stronger effect = lower value",1.01
same,normalized growth,"locus YHR142W, strain chs7, stronger effect = lower value",0.978
same,normalized growth,"locus YHR200W, strain rpn10, stronger effect = lower value",1.02
same,normalized growth,"locus YIL066C, strain RNR3, stronger effect = lower value",0.944
same,normalized growth,"locus YIL073C, strain SPO22, stronger effect = lower value",0.921
same,normalized growth,"locus YIL125W, strain kgd1, stronger effect = lower value",1.01
same,normalized growth,"locus YIR030C, strain dcg1, stronger effect = lower value",1.02
same,normalized growth,"locus YJL092W, strain hpr5, stronger effect = lower value",0.981
same,normalized growth,"locus YJL095W, strain BCK1 (second series), stronger effect = lower value",0.985
same,normalized growth,"locus YJL095W, strain BCK1, stronger effect = lower value",0.92 and 0.928
same,normalized growth,"locus YJL115W, strain asf1, stronger effect = lower value",0.978
same,normalized growth,"locus YJL129C, strain trk1, stronger effect = lower value",0.984
same,normalized growth,"locus YJL134W, strain LCB3, stronger effect = lower value",1.01
same,normalized growth,"locus YJL154C, strain vps35, stronger effect = lower value",0.979
same,normalized growth,"locus YJL164C, strain tpk1, stronger effect = lower value",0.996
same,normalized growth,"locus YJL166W, strain qcr8, stronger effect = lower value",0.96
same,normalized growth,"locus YJL168C, strain set2, stronger effect = lower value",1.01
same,normalized growth,"locus YJL187C, strain SWE1 (second series), stronger effect = lower value",0.969
same,normalized growth,"locus YJL187C, strain SWE1, stronger effect = lower value",0.981
